Columns and labels:
Assay in all cases: log2 ratio of Biotin-Ahx-Ub-VS probe labelling (fragment/DMSO); higher = less target engagement (more negative = stronger competition), active = hit call of the paper (q ≤ 0.05, log2 ratio ≤ -1)
Conditions in all cases: compound concentration: 200 uM; treatment time: 3 h
[1] = target: T1, USP19 (UniProt O94966)
T1 sequence (whole entry): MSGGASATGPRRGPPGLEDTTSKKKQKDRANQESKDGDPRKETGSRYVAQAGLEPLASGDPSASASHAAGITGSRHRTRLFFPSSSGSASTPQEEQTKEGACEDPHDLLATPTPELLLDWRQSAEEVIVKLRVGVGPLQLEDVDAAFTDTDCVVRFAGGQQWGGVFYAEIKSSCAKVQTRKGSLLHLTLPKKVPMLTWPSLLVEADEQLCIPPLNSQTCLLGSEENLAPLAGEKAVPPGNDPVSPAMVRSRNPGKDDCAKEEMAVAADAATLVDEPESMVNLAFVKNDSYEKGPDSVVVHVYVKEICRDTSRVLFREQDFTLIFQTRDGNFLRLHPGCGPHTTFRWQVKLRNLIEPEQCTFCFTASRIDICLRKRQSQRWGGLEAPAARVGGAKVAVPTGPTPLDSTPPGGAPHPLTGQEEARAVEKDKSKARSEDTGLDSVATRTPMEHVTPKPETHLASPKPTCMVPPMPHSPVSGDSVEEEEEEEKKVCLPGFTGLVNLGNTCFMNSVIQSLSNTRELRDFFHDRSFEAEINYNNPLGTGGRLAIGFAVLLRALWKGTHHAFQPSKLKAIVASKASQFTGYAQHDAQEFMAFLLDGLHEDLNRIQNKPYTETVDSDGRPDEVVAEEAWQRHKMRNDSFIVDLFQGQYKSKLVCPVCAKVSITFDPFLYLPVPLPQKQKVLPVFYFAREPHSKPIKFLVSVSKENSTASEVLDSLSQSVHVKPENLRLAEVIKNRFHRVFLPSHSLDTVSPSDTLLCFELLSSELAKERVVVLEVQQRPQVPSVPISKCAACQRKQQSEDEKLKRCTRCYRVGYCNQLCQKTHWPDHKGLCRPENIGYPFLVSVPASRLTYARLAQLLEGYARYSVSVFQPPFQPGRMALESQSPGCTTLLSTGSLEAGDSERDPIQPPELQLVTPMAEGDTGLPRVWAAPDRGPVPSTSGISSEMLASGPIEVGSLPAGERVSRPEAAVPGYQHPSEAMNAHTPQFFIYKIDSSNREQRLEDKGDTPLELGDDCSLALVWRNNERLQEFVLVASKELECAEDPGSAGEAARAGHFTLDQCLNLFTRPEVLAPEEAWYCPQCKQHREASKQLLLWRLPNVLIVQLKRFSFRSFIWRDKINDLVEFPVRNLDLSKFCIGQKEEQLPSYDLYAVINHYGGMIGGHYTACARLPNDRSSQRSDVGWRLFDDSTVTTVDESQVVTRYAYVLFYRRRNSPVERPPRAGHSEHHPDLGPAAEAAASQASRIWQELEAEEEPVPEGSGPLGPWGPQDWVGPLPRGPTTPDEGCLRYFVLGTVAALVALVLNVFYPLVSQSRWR
Summary of the method: (§1)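 Average log2 ratios of fragment over vehicle were obtained by unpaired t-test from global-median-normalised Spectronaut label-free quantities. Proteins with ≥2 unique peptides were included. HEK293T lysate (495 µg per sample) was treated in triplicate with fragment at 200 µM or vehicle for 3 h, then with Biotin-Ahx-Ub-VS at 0.5 µM final for 1 h, and labelled DUBs were NeutrAvidin-enriched and run by diaPASEF LC-MS/MS.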

[2] = target: T2, USP22 (UniProt Q9UPT9)
T2 sequence (whole entry): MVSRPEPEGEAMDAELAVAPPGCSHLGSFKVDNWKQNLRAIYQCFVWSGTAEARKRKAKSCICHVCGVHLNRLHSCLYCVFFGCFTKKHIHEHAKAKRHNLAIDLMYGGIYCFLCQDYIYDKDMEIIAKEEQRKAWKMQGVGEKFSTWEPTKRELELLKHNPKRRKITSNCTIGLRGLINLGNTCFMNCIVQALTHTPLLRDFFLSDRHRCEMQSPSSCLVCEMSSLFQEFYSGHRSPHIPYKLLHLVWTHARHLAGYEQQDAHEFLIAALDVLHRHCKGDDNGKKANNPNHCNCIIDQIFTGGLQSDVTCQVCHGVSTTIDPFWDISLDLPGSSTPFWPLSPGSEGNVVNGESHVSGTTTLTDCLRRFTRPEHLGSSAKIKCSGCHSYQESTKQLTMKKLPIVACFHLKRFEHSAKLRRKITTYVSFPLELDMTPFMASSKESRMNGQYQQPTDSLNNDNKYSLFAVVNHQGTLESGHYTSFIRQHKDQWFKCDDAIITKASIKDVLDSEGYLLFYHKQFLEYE
Summary of the method: as §1

[3] = target: USP24 (UniProt Q9UPU5)
Summary of the method: as §1

[4] = target: T3, USP25 (UniProt Q9UHP3)
T3 sequence (whole entry): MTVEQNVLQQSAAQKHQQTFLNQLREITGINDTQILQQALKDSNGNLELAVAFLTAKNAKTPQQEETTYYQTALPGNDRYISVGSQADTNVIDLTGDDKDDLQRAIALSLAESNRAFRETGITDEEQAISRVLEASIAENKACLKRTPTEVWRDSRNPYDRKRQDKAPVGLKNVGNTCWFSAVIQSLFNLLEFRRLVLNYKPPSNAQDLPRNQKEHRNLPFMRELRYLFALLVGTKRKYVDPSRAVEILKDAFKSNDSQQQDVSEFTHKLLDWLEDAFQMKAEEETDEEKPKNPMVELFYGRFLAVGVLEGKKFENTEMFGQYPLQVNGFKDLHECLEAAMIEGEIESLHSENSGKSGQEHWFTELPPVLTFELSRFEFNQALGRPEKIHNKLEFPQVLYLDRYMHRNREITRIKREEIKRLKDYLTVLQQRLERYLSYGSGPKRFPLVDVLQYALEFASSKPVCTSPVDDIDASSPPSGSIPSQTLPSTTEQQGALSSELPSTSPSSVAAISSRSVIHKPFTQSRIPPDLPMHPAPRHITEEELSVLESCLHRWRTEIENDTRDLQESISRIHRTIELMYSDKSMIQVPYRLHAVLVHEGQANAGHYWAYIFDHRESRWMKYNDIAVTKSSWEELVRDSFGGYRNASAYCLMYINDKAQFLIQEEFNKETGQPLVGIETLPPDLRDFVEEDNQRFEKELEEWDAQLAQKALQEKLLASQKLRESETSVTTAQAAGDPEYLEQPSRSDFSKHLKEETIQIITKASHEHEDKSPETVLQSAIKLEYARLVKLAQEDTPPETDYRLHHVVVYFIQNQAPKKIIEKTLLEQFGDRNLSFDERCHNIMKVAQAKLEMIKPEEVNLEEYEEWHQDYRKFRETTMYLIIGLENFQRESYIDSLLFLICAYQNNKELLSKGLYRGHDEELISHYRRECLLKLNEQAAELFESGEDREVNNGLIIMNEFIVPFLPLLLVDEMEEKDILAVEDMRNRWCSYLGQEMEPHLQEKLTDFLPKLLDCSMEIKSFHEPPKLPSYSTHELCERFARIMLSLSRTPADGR
Summary of the method: as §1

[5] = target: T4, USP28 (UniProt Q96RU2)
T4 sequence (whole entry): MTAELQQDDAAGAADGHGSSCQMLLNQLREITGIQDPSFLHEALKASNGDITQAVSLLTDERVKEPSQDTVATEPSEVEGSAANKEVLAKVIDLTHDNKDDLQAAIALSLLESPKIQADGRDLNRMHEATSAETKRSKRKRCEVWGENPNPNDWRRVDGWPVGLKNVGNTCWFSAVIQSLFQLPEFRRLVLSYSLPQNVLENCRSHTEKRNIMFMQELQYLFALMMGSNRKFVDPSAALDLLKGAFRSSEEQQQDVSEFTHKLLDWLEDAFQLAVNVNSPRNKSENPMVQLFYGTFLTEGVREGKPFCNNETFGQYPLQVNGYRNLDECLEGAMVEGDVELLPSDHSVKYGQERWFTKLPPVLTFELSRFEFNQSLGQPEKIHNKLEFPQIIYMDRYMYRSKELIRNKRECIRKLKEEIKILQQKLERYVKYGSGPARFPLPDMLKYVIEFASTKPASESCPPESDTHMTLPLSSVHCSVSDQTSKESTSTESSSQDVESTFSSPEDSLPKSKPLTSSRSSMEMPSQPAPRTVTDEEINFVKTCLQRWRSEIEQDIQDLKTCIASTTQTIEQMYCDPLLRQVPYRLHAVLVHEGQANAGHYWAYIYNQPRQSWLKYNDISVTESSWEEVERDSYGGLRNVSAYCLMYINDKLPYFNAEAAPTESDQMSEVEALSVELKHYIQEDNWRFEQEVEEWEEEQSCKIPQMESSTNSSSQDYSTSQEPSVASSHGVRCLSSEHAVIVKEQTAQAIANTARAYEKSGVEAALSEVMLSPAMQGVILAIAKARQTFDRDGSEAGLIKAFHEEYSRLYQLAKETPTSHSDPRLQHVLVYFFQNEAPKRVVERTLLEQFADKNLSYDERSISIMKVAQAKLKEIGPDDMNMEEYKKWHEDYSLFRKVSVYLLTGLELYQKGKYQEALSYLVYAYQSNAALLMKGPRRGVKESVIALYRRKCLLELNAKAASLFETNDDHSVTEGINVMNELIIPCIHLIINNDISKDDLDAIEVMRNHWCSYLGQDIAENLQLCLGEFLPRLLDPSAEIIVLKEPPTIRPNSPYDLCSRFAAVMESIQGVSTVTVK
Summary of the method: as §1

Measured: log2 ratio of Biotin-Ahx-Ub-VS probe labelling

USP24, sequence (Q9UPU5 whole entry): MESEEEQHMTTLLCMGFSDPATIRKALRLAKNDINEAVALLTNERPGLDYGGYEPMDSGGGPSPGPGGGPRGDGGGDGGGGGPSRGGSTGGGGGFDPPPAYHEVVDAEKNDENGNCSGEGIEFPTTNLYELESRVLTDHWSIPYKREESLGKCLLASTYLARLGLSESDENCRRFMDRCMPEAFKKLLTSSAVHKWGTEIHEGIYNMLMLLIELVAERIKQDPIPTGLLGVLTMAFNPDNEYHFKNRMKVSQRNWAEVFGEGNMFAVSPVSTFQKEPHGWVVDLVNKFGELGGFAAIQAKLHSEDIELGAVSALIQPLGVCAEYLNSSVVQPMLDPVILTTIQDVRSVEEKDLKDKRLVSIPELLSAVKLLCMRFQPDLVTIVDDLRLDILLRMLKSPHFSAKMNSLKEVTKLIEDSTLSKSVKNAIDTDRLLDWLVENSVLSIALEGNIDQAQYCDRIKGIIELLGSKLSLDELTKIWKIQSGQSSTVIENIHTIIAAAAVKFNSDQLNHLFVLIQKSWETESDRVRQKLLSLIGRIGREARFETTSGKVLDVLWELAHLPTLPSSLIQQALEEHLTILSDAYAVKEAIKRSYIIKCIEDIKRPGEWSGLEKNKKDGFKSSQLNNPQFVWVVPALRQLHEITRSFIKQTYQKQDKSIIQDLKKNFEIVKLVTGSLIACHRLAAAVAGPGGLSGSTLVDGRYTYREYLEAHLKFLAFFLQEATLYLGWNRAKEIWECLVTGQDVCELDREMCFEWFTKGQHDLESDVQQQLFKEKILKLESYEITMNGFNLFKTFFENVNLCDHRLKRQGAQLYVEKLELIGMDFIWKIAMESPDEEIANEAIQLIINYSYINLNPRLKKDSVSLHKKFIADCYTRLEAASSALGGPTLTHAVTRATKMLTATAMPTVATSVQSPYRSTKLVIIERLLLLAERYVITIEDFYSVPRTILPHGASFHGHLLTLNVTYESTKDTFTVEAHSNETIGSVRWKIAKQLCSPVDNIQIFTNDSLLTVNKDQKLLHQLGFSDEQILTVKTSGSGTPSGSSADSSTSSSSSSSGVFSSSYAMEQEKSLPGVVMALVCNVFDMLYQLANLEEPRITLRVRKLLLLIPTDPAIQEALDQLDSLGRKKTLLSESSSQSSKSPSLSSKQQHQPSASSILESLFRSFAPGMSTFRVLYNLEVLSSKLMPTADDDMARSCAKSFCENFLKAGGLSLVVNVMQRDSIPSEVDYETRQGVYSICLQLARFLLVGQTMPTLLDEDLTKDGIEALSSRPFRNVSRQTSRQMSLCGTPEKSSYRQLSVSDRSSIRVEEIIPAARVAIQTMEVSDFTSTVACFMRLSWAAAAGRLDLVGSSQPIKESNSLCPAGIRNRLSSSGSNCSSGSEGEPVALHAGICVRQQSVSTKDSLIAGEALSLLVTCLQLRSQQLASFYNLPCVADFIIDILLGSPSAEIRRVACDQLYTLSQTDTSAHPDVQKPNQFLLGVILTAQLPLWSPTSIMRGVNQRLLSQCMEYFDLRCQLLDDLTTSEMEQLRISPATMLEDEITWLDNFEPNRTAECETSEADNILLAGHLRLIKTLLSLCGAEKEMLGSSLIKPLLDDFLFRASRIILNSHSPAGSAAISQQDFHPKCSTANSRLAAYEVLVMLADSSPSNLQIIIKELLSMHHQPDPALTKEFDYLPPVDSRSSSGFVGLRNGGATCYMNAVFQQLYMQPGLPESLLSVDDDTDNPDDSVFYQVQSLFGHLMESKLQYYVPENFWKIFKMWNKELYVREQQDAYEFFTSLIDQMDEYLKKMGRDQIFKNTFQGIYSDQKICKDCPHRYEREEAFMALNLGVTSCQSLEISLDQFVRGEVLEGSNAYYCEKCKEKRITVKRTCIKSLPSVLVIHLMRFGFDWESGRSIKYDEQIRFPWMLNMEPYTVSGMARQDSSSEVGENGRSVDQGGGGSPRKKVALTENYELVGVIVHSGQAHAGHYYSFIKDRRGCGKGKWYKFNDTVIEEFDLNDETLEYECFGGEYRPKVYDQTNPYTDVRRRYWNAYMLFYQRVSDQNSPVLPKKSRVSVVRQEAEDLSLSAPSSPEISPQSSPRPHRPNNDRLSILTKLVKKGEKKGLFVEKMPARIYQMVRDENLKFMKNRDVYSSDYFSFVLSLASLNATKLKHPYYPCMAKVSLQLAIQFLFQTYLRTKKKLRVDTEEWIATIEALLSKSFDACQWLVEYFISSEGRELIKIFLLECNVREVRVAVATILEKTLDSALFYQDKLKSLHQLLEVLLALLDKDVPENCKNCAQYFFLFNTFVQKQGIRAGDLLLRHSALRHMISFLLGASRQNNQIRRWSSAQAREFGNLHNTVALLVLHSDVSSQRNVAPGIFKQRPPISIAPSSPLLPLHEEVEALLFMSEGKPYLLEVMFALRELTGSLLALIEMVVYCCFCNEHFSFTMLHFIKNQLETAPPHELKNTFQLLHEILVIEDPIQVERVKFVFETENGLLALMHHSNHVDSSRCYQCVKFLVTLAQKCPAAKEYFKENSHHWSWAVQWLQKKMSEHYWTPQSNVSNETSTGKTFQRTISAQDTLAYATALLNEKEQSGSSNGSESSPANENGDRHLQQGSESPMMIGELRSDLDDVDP

Cl.O=C(CN1CCN(C(=O)CCl)CC1)Nc1ccc(F)cc1
inactive: [1] -0.172 | [2] 0.179 | [3] -0.098 | [4] 0.0867 | [5] 0.0845
